In assay [1] the target is Retinoic acid receptor RXR-alpha (Homo sapiens) (UniProt P19793). As to the kind of experiment: ATG_RXRa_TRANS: Attagene TRANS-FACTORIAL HepG2 Assay for human Retinoid X Receptor alpha (RXRa) (AID 2283012; active = hit-call score of the fitted dose curve at least 0.9, where 1 is the maximum). The essentials: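 Transient transfection of human HepG2 with multiple GAL4-UAS reporter constructs; 24 h compound exposure; total RNA isolated, reverse-transcribed, PCR-amplified, 6-FAM labelled, HpaI-cut, resolved by capillary electrophoresis. Positive-direction fit versus DMSO.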
Retinoic acid receptor RXR-alpha (Homo sapiens), sequence (P19793 whole entry, looked up, the tested form may be a part): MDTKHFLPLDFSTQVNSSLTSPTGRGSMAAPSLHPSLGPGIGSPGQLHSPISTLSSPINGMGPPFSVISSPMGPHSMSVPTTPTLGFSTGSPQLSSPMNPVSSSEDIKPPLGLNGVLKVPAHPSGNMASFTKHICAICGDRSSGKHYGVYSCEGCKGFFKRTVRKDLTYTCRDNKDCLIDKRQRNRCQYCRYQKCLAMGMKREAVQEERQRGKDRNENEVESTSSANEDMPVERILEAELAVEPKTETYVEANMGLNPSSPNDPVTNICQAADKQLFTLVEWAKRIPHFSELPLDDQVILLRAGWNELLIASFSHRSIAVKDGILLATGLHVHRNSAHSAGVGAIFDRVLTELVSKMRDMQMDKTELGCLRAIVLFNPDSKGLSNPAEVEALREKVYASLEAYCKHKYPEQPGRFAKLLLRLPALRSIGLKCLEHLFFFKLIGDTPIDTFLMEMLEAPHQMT

Read-out in assay [2]: E-selectin (Homo sapiens) (UniProt P16581)
Put plainly: BSK_3C_Eselectin: BioMAP Diversity Plus: 3C Assay for Eselectin Biomarker Activity (AID 2283015).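 Also: cell surface E-selectin protein quantified by ELISA 24 h after dosing.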 The settings on record: primary human endothelial cells (HUVEC); actives raise or lower the signal. The gist of the method: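 Human vascular endothelium from umbilical vein is exposed to test chemicals for 24 h. E-selectin levels are read by ELISA and compared with DMSO controls.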

Read-out in assay [3]: Interleukin-1 alpha (IL1a), IL1A (gene 3552)
Put plainly: BSK_BE3C_IL1a: BioMAP Diversity Plus: BE3C Assay for Interleukin-1 alpha (IL1a) Biomarker Activity (AID 2283016). The note with it: primary human bronchial epithelial cells; actives raise or lower the signal. The gist of the method: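 BE3C primary human bronchial epithelium; cpd 24 h; IL-1a by ELISA; bidirectional fit vs DMSO; parallel SRB (0.1% SRB, 10% TCA fix, 560 nm) for cytotoxicity.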

Read-out in assay [4]: Monocyte Chemoattractant Protein-1 (MCP1), CCL2 (gene 6347)
As to the kind of experiment: BSK_3C_MCP1: BioMAP Diversity Plus: 3C Assay for Monocyte Chemoattractant Protein-1 (MCP1) Biomarker Activity (AID 2283017). The settings on record: primary human endothelial cells (HUVEC); actives raise or lower the signal. The gist of the method:
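Endothelial cells from human umbilical vein are dosed with chemical, cultured 24 h, then assayed for MCP-1 by ELISA; both increases and decreases are modelled against DMSO controls.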

Read-out in assay [5]: Human Leukocyte Antigen - DR isotype (HLADR), HLA-DRA (gene 3122)
Put plainly: BSK_3C_HLADR: BioMAP Diversity Plus: 3C Assay for Human Leukocyte Antigen - DR isotype (HLADR) Biomarker Activity (AID 2283019).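 As to outcome: ELISA of cell-surface HLA-DR on HUVEC 24 h after dosing.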 The note with it: primary human endothelial cells (HUVEC); actives raise or lower the signal. The essentials: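 Endothelial cells from human umbilical vein are treated with test chemical; after 24 h, HLA-DR levels are measured by ELISA. Data are fitted in both directions using DMSO as the baseline.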

Read-out in assay [6]: Monokine induced gamma interferon (MIG), CXCL9 (gene 4283)
As to the kind of experiment: BSK_3C_MIG: BioMAP Diversity Plus: 3C Assay for Monokine induced gamma interferon (MIG) Biomarker Activity (AID 2283021).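 As to AC50: MIG protein level measured by immunoassay in the treated endothelial cultures.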 The settings on record: primary human endothelial cells (HUVEC); actives raise or lower the signal. The gist of the method:
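Read-out is ELISA detection of MIG on human umbilical vein endothelial cells, taken 24 h after dosing. Gain or loss of signal was scored relative to DMSO controls using bidirectional curve fitting.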

The target in assay [7] is human Vitamin D Receptor (VDR), VDR (gene 7421) (UniProt P11473). Put plainly: ATG_VDR_TRANS: Attagene TRANS-FACTORIAL HepG2 Assay for human Vitamin D Receptor (VDR) (AID 2283022; active = hit-call score of the fitted dose curve at least 0.9, where 1 is the maximum). The essentials: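 Fluorescence of labelled reporter cDNA fragments, resolved by capillary electrophoresis, gives mRNA induction after 24 h treatment of HepG2 cells carrying transfected Gal4-fusion reporter units. Activity is fitted in the positive direction with DMSO as baseline.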
human Vitamin D Receptor (VDR), VDR (gene 7421), sequence (P11473 whole entry, looked up, the tested form may be a part): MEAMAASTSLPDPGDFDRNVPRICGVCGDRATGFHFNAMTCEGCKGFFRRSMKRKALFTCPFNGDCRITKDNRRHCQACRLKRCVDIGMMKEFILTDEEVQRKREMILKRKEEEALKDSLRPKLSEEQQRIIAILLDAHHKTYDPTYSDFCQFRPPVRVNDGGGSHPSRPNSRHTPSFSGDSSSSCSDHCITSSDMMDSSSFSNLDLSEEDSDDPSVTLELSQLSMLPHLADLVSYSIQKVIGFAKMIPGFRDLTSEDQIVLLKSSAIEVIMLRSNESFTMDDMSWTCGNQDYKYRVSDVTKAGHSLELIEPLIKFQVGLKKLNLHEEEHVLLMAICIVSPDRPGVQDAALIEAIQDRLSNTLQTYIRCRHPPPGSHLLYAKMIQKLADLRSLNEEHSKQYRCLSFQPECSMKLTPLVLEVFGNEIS

Assay [8] is described as follows: BSK_3C_SRB: Viability Assessment in the BioMAP Diversity Plus: 3C Assay (AID 2283023).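 Also: fitted both ways against DMSO so a hit may be signal rise or drop.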 The settings on record: primary human endothelial cells (HUVEC). The essentials: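 Cells were dosed with chemical, cultured 24 h, fixed with 10% TCA, stained with 0.1% SRB and read at 560 nm. Human umbilical vein endothelium was used; DMSO served as negative control and baseline.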

Read-out in assay [9]: Matrix Metallopeptidase 1 (MMP1), MMP1 (gene 4312)
Put plainly: BSK_BE3C_MMP1: BioMAP Diversity Plus: BE3C Assay for Matrix Metallopeptidase 1 (MMP1) Biomarker Activity (AID 2283024). The settings on record: primary human bronchial epithelial cells; actives raise or lower the signal. The essentials: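 Human bronchial epithelial cells (BE3C system) exposed to compound for 24 h; MMP1 then quantified by ELISA. Activity was fitted in both directions relative to DMSO.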

Read-out in assay [10]: Pselectin, SELP (gene 6403)
Put plainly: BSK_4H_Pselectin: BioMAP Diversity Plus: 4H Assay for Pselectin Biomarker Activity (AID 2283026). The note with it: primary human endothelial cells (HUVEC); actives raise or lower the signal. The essentials: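 ELISA read-out of P-selectin on human umbilical vein endothelium after 24 h of dosing. Values derive from bidirectional fitting relative to DMSO. Parallel SRB protein staining flagged overt cytotoxicity.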

Assay [11] in a line: BSK_BE3C_SRB: Viability Assessment in the BioMAP Diversity Plus: BE3C Assay (AID 2283028).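 As to AC50: fitted both ways so AC50 may mark signal gain or loss versus DMSO.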 The settings on record: primary human bronchial epithelial cells. The essentials:
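Overt cytotoxicity was assessed as total protein in confluent human primary bronchial epithelial cultures 24 h after chemical addition, using 0.1% sulforhodamine B staining read at 560 nm.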

Read-out in assay [12]: Thrombomodulin, THBD (gene 7056)
As to the kind of experiment: BSK_3C_Thrombomodulin: BioMAP Diversity Plus: 3C Assay for Thrombomodulin Biomarker Activity (AID 2283029). The settings on record: primary human endothelial cells (HUVEC); actives raise or lower the signal. The gist of the method:
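Read-out is ELISA of thrombomodulin on human umbilical vein endothelium 24 h after chemical dosing. Gain or loss of signal is scored relative to DMSO. Overt cytotoxicity is checked in parallel cultures by sulforhodamine B staining.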

Read-out in assay [13]: Urokinase-type plasminogen activator receptor (uPAR), PLAUR (gene 5329)
As to the kind of experiment: BSK_4H_uPAR: BioMAP Diversity Plus: 4H Assay for Urokinase-type plasminogen activator receptor (uPAR) Biomarker Activity (AID 2283030). The settings on record: primary human endothelial cells (HUVEC); actives raise or lower the signal. The essentials: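 Chemicals are dosed onto human vascular endothelial primary cells (umbilical vein). After 24 h, uPAR is read by ELISA. Gain or loss of signal is fitted relative to DMSO.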

Read-out in assay [14]: Vascular endothelial growth factor receptor 2 (Homo sapiens) (UniProt P35968)
Put plainly: BSK_4H_VEGFRII: BioMAP Diversity Plus: 4H Assay for Vascular endothelial growth factor receptor 2 (VEGFR2) Biomarker Activity (AID 2283031). The note with it: primary human endothelial cells (HUVEC); actives raise or lower the signal. The gist of the method:
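VEGFRII levels on human vascular endothelial primary cells were determined by ELISA at 24 hours post-dosing, with gain- or loss-of-signal fitted against DMSO controls.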

Read-out in assay [15]: Monocyte Chemoattractant Protein-1 (MCP1), CCL2 (gene 6347)
Put plainly: BSK_4H_MCP1: BioMAP Diversity Plus: 4H Assay for Monocyte Chemoattractant Protein-1 (MCP1) Biomarker Activity (AID 2283018). The note with it: primary human endothelial cells (HUVEC); actives raise or lower the signal. The essentials:
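ELISA read-out of MCP-1 from human vascular endothelial primary cells taken at 24 hours after compound exposure. Activity was fitted in both directions relative to DMSO, which served as negative control.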

Read-out in assay [16]: Interleukin-8 (IL8), CXCL8 (gene 3576)
As to the kind of experiment: BSK_3C_IL8: BioMAP Diversity Plus: 3C Assay for Interleukin-8 (IL8) Biomarker Activity (AID 2283020). The note with it: primary human endothelial cells (HUVEC); actives raise or lower the signal. The gist of the method:
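ELISA read-out of IL-8 from human umbilical vein endothelium, measured 24 h after chemical dosing. Activity is expressed relative to DMSO negative control, with both increases and decreases fitted.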

The nature of assay [17]: BSK_3C_Vis: BioMAP Diversity Plus: 3C Assay for Morphology Visualization (AID 2283025).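 Also: fitted both ways so gain or loss versus DMSO counts.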 The note with it: primary human endothelial cells (HUVEC). The gist of the method: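 Chemicals were added to primary human umbilical vein endothelium, cells were incubated 24 h, and morphology was then visualized by light microscopy. Gain or loss of signal was fitted bidirectionally relative to DMSO.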

A short description of assay [18]: BSK_4H_SRB: Viability Assessment in the BioMAP Diversity Plus: 4H Assay (AID 2283027).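 Also: cells exposed to compound for 24 h before staining.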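 As to AC50: curves fitted both ways versus DMSO so AC50 may be loss or gain.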 The settings on record: primary human endothelial cells (HUVEC). The essentials:
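Human umbilical vein endothelial cells were dosed with chemical and, after 24 h, fixed with 10% TCA, stained with 0.1% sulforhodamine B, and read at 560 nm to give total protein as a cytotoxicity measure. Bidirectional fitting relative to DMSO control.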

Assay [19] concerns the target human Retinoid X Receptor beta (RXRb), RXRB (gene 6257) (UniProt P28702). Put plainly: ATG_RXRb_TRANS: Attagene TRANS-FACTORIAL HepG2 Assay for human Retinoid X Receptor beta (RXRb) (AID 2283013; active = hit-call score of the fitted dose curve at least 0.9, where 1 is the maximum). The gist of the method: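 Transfect HepG2 with GAL4-UAS multi-reporter constructs (chimeric NR-Gal4, TRANS format); dose compound 24 h; isolate RNA, RT-PCR, FAM primer extension, HpaI digest; quantify by capillary electrophoresis; positive direction vs DMSO.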

Assay [20] addresses human Thyroid Receptor alpha (THRa1), THRA (gene 7067) (UniProt P10827). As to the kind of experiment: ATG_THRa1_TRANS: Attagene TRANS-FACTORIAL HepG2 Assay for human Thyroid Receptor alpha (THRa1) (AID 2283014; active = hit-call score of the fitted dose curve at least 0.9, where 1 is the maximum). The essentials: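 First, HepG2 cells receive multiple GAL4-UAS reporter units and the chimeric receptor. They are then dosed for 24 h, after which RNA is reverse-transcribed, amplified, labelled, HpaI-cut and sized by capillary electrophoresis; gain relative to DMSO is scored.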

Our source for the outcome and AC50 values is PubChem BioAssay (EPA / NIEHS).

Results filed as inconclusive are left out. Active and inactive are the calls of the source. The calls were made as follows, unless noted: active = hit-call score of the fitted dose curve at least 0.9, where 1 is the maximum; inactive = score below 0.9.

In general, AC50 refers to the concentration at which the activity in the assay is half-maximal.

E-selectin (Homo sapiens), sequence (P16581 whole entry, looked up): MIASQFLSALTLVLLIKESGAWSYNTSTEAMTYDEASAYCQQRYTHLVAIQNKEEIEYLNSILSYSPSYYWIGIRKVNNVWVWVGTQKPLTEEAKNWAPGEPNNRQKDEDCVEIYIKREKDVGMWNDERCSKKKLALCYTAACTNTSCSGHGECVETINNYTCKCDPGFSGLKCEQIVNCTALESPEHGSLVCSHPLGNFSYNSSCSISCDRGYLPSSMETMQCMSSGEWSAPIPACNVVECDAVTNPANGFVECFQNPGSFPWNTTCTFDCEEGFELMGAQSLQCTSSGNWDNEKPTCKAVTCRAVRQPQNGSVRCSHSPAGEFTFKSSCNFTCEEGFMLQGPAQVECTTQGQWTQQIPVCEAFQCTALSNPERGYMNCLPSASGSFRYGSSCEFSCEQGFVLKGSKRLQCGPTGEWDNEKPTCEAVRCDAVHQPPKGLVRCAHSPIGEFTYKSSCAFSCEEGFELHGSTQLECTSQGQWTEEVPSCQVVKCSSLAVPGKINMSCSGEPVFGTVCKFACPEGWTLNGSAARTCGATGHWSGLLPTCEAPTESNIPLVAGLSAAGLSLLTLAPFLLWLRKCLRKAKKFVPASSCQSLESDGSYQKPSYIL
human Thyroid Receptor alpha (THRa1), THRA (gene 7067), sequence (P10827 whole entry, looked up, the tested form may be a part): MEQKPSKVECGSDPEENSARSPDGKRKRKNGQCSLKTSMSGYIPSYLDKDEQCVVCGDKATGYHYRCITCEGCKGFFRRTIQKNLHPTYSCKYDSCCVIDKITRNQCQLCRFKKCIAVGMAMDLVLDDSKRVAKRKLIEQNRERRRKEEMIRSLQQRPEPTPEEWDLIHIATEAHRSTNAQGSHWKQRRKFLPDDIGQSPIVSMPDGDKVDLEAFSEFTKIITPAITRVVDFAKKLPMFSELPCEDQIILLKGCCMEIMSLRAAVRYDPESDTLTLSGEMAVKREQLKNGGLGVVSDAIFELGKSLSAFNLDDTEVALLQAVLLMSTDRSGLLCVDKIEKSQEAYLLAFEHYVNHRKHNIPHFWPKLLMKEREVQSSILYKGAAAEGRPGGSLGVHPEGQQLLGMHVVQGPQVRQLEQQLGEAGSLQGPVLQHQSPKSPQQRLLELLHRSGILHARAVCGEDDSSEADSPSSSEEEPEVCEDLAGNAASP
human Retinoid X Receptor beta (RXRb), RXRB (gene 6257), sequence (P28702 whole entry, looked up, the tested form may be a part): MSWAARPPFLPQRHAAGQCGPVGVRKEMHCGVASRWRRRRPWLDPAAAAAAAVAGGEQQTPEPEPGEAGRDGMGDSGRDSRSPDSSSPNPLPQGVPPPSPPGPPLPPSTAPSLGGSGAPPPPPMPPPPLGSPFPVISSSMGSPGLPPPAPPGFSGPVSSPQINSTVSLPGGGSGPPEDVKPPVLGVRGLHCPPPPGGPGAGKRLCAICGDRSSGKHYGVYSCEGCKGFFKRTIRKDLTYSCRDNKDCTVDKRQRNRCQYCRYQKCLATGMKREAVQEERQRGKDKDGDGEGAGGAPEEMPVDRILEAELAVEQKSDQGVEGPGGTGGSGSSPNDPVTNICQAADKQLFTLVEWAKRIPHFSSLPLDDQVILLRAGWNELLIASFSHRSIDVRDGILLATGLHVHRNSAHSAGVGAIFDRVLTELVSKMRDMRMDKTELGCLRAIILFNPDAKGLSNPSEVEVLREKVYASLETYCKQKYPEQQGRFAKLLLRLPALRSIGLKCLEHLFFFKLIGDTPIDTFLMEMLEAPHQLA

In the case of `CC/C(=C\C(=N/O)C(N)=O)C(C)[N+](=O)[O-]` (centres undefined), the call in assay [1], in assay [2], in assay [3], in assay [4], in [5] and in assay [6] was inactive. For the same compound, the call in assay [7], in assay [8], in assay [9], in assay [10], in assay [11] and in assay [12] was inactive. Also, the result in [13] and in [14] was inactive.

As to `O=C1CCCCCN1`, the compound was called inactive in [1], in assay [2], in assay [3], in [15], in assay [5] and in assay [16]. The outcome in assay [6], in assay [7], in [8], in assay [9], in [17] and in assay [10] was inactive. Also, the result in [18], in assay [11], in assay [12], in assay [13] and in assay [14] was inactive.

In the case of `Cc1ccc(S(=O)(=O)O)cc1C`, the outcome in [1], in assay [19], in [2], in [3], in assay [15] and in assay [5] was inactive. The result in assay [6], in assay [7], in assay [8], in assay [9], in assay [10] and in assay [11] was inactive. In addition, the outcome in assay [12] and in [13] was inactive.

Turning to `CCOc1cccc(-n2cc(C(=O)N3CCN(c4cc(C(=O)O)c5ccccc5c4)CC3)nc2-c2ccc(C)cc2)c1`, the compound was classed as inactive in assay [1], in [20], in assay [2], in assay [7] and in assay [12]. Also, the AC50 in assay [3] is 29.2 µM (active); in [4], 23 µM (active); in assay [15], 23.3 µM (active); in assay [5], 15.3 µM (active); in assay [6], 35.5 µM (active); in [8] it was 16.8 µM (active). The AC50 in assay [9] is 33.4 µM (active); in [10] it was 26.2 µM (active); in [18] it was 13.7 µM (active); in [11], 31.3 µM (active); in assay [13] it was 12.7 µM (active).

Consider `CC(C)=CCC/C(C)=C\CO`, for which the call in assay [1], in assay [2], in [3], in assay [4], in [5] and in [6] was inactive. The compound was classed as inactive in [7], in assay [8], in assay [9], in assay [17], in assay [10] and in [18]. In addition, the result in assay [11], in assay [12] and in assay [13] was inactive.

With `CCCCCCCCO`, the compound was called inactive in assay [1], in assay [2], in [3], in assay [4], in assay [5] and in assay [6]. Also, the result in assay [7], in assay [8], in [9], in assay [17], in assay [10] and in [11] was inactive. The result in [12], in assay [13] and in [14] was inactive.

With `Nc1cccc(N)c1`, the compound was classed as inactive in assay [1], in assay [20], in [2], in assay [3], in assay [4] and in assay [5]. The outcome in assay [16], in assay [6], in assay [7], in assay [8], in assay [9] and in assay [17] was inactive. Also, the result in assay [10], in [18], in assay [11], in assay [12], in [13] and in assay [14] was inactive.
